According to PubChem BioAssay (Tox21):
Several values for one entry are separate records, joined by “and”; a condition that tells them apart may be missing. Equal values may be shown once. Results filed as inconclusive are left out. Entries that show only a call come without a potency. More than one record can exist for a structure, and the calls need not agree. Activity calls are given as the source filed them. Unless noted, calls follow the shape of the dose curve; as a rule, active = well fitted curve in the direction sought with a large enough effect in the repeat runs; inconclusive = weak or mixed curves; inactive = no such curve, though single readings can be large; an effect the other way counts as inactive or inconclusive.

Assays:
[1] = biological target: Thyrotropin-releasing hormone receptor (Homo sapiens) (UniProt P34981); test: qHTS assay to identify small molecule agonists of the thyrotropin-releasing hormone receptor (TRHR) signaling pathway (AID 1346891; calls by dose curve; also: series mostly up to about 58 µM)
Chain of Thyrotropin-releasing hormone receptor (Homo sapiens) (P34981 whole entry, looked up): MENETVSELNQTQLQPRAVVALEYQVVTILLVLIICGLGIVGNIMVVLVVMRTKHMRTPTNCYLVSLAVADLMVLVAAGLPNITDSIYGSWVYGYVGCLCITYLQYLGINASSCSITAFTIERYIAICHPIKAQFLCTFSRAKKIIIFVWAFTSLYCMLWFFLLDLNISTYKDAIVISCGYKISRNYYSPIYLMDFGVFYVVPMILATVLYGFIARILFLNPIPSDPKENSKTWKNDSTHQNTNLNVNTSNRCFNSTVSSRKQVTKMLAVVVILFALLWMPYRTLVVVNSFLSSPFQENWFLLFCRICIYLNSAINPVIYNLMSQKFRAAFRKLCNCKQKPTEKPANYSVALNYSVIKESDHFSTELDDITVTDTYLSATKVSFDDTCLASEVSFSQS
Method in brief: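 TRHR-expressing HEK293 cells were plated 18 h at 37 °C/5% CO2, loaded with calcium dye 2 h at 37 °C, then given compound in DMSO; fluorescence was read kinetically for 3 min at 1 s intervals.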

[2] = Human pregnane X receptor (PXR) small molecule agonists, qHTS cell viability counter screen (AID 1346977); also: nearly all actives have a fitted effect of over 50% in size; also: potency is read from the fitted curve at half-maximal effect
Method in brief: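 PXR-Luc HepG2 cells in medium with 5% charcoal-stripped FBS were pre-incubated 5hr, then exposed to compounds for 24hr at 37C. Viability was read in the same wells by CellTiter-Fluor fluorescence, reagent added after 23hr with a 1hr incubation.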

[3] = Caspase-3/7 induction in HepG2 cells by small molecules, qHTS assay (AID 1346978); also: nearly all actives have a fitted effect of over 15% in size
Method in brief: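 Wild-type HepG2 cells (2,000/well) were settled 5 h at 37 C, 5% CO2, then exposed to compounds in DMSO for 17 h. Caspase-3/7 activity was read by luminescence 30 min after adding Caspase-Glo 3/7 reagent at room temperature.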

[4] = Caspase-3/7 induction in CHO-K1 cells by small molecules, qHTS cell viability counter screen (AID 1346979); also: nearly all actives have a fitted effect of over 35% in size; also: potency is read from the fitted curve at half-maximal effect
Method in brief: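 Wild-type CHO-K1 cells were seeded at 1,500 per well, rested 5hr at 37 C, then exposed to compounds in DMSO. After 16hr, CellTiter-Fluor reagent was added and fluorescence read 1hr later as the viability measure.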

[5] = Caspase-3/7 induction in CHO-K1 cells by small molecules, qHTS assay (AID 1346980); also: nearly all actives have a fitted effect of over 15% in size
Method in brief: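 Wild-type cells were seeded at 1,500 per well and settled 5 hr at 37 C, 5% CO2, then exposed to DMSO-dissolved compounds for 17 hr. Caspase-Glo 3/7 reagent was added, and luminescence was read after 30min at room temperature.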

[6] = Caspase-3/7 induction in HepG2 cells by small molecules, qHTS cell viability counter screen (AID 1346981); also: nearly all actives have a fitted effect of over 30% in size; also: potency is read from the fitted curve at half-maximal effect
Method in brief: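 Wild-type HepG2 cells (2,000/well) were allowed to settle for 5 hr at 37 C, 5% CO2, then dosed with compounds in DMSO by pin transfer. After 16 hr at 37 C, CellTiter-Fluor was added and fluorescence read 1 hr later.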

[7] = biological target: Nuclear receptor subfamily 1 group I member 2 (Homo sapiens) (UniProt O75469); test: Human pregnane X receptor (PXR) small molecule agonists, qHTS assay (AID 1346982); also: nearly all actives have a fitted effect of over 35% in size; also: potency is read from the fitted curve at half-maximal effect
Chain of Nuclear receptor subfamily 1 group I member 2 (Homo sapiens) (O75469 whole entry, looked up): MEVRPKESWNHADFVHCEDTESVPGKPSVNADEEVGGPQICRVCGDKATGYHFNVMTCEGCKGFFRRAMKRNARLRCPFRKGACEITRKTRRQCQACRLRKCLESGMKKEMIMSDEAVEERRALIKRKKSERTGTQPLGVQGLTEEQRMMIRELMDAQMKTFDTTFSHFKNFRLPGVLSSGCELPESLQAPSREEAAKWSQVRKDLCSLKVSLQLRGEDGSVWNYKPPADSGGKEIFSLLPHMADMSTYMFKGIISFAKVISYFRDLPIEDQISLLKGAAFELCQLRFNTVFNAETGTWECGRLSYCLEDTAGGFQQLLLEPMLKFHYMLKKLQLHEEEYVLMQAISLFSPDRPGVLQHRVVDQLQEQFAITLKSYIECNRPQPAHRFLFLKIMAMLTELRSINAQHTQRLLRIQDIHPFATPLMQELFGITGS
Method in brief: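 PXR-Luc HepG2 cells (CYP3A4 promoter-driven luciferase) were seeded in medium with 5% charcoal-stripped FBS, left 5 hr at 37 C, then exposed to compounds in DMSO for 24 hr. Luminescence was read after ONE-Glo addition.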

[8] = biological target: Cytochrome P450 2D6 (Homo sapiens) (UniProt P10635); test: Cytochrome P450 Family 2 Subfamily D Member 6 (CYP2D6) small molecule antagonists: luciferase reporter qHTS assay (AID 1671196); also: nearly all actives have a fitted effect of over 50% in size; also: potency is read from the fitted curve at half-maximal effect
Chain of Cytochrome P450 2D6 (Homo sapiens) (P10635 whole entry, looked up): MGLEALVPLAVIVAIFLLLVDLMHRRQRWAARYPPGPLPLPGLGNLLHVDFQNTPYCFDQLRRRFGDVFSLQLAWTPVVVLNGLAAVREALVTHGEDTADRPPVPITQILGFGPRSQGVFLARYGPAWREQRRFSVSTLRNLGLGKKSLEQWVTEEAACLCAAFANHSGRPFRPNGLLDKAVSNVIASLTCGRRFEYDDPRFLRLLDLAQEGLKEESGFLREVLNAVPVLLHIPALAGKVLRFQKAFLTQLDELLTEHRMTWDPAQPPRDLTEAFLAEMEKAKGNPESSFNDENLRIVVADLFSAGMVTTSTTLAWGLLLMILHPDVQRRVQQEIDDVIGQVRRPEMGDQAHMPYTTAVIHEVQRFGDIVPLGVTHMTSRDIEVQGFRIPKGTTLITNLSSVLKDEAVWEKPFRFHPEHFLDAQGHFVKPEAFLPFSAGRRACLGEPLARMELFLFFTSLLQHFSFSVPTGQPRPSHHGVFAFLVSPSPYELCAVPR
Method in brief: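 CYP2D6 enzyme–substrate mix was held with compound for 10 min at room temperature, then NADPH regeneration solution was added and the reaction ran 1 h at room temperature. Luciferin product was detected by luminescence after 20 min with detection reagent.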

[9] = biological target: Cytochrome P450 2C19 (Homo sapiens) (UniProt P33261); test: Cytochrome P450 Family 2 Subfamily C Member 19 (CYP2C19) small molecule antagonists: luciferase reporter qHTS assay (AID 1671197); also: nearly all actives have a fitted effect of over 65% in size; also: potency is read from the fitted curve at half-maximal effect
Chain of Cytochrome P450 2C19 (Homo sapiens) (P33261 whole entry, looked up): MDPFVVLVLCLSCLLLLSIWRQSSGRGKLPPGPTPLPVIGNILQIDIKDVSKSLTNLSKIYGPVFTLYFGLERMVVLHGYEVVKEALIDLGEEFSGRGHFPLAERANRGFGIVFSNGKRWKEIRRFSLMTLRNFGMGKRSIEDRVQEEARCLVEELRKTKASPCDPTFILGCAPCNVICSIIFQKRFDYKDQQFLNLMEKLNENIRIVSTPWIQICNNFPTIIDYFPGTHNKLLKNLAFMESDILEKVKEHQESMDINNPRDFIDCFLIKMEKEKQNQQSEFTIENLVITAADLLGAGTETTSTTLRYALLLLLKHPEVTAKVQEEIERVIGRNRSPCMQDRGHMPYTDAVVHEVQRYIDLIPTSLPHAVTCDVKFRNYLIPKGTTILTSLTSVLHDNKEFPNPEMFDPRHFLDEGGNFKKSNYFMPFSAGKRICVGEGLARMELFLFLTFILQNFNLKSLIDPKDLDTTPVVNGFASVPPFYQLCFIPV
Method in brief: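 P450-Glo CYP2C19 system: enzyme-substrate mix with compound 10 min at room temperature, then NADPH regeneration solution, 1 h at 37C. Proluciferin-to-luciferin conversion detected by luminescence after 20 min with detection reagent; ketoconazole as positive control.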

[10] = biological target: Cytochrome P450 2C9 (Homo sapiens) (UniProt P11712); test: Cytochrome P450 Family 2 Subfamily C Member 9 (CYP2C9) small molecule antagonists: luciferase reporter qHTS assay (AID 1671198); also: nearly all actives have a fitted effect of over 50% in size; also: potency is read from the fitted curve at half-maximal effect
Chain of Cytochrome P450 2C9 (Homo sapiens) (P11712 whole entry, looked up): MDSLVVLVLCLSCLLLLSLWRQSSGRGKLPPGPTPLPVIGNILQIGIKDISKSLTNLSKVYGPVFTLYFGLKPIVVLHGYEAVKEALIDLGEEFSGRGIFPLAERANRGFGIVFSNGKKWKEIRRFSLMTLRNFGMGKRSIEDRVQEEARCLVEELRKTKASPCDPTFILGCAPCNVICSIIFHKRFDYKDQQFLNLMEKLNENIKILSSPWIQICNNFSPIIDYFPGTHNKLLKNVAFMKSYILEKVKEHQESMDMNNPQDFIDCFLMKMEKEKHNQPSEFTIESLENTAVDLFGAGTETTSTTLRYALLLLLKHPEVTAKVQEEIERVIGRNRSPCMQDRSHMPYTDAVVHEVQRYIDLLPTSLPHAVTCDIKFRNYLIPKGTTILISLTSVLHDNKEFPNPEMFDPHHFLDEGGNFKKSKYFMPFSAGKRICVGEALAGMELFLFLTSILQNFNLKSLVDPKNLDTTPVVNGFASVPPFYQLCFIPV
Method in brief: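 CYP2C9 activity was measured with a P450-Glo proluciferin substrate. Enzyme–substrate mix was held with compound for 10 min at room temperature, then NADPH regeneration solution was added for 1 h at 37C. Luciferin product was read as luminescence.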

[11] = biological target: Cytochrome P450 1A2 (Homo sapiens) (UniProt P05177); test: Cytochrome P450 Family 1 Subfamily A Member 2 (CYP1A2) small molecule antagonists: luciferase reporter qHTS assay (AID 1671199); also: nearly all actives have a fitted effect of over 50% in size; also: potency is read from the fitted curve at half-maximal effect
Chain of Cytochrome P450 1A2 (Homo sapiens) (P05177 whole entry, looked up): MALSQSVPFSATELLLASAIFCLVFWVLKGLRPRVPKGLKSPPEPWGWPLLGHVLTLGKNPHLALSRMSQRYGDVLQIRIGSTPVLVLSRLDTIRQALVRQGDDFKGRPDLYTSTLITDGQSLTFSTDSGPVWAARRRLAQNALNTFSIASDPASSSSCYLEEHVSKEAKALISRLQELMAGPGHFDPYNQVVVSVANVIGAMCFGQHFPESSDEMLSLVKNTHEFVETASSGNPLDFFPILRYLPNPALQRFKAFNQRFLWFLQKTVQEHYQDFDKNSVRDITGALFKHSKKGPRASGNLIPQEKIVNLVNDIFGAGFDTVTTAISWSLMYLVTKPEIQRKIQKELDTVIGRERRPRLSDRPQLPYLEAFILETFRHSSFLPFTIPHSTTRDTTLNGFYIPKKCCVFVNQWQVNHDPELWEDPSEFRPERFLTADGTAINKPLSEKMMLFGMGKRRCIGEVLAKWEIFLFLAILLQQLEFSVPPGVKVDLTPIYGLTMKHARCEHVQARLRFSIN
Method in brief: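 Human CYP1A2 activity measured with a P450-Glo proluciferin substrate; compounds in DMSO preincubated 10 min at room temperature with enzyme-substrate mix, then NADPH regeneration system added for 1 h. Luciferin detection reagent, 20 min, luminescence read.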

[12] = biological target: Voltage-gated inwardly rectifying potassium channel KCNH2 (Homo sapiens) (UniProt Q12809); test: Human Ether-a-go-go-Related Gene (hERG) channel small molecule antagonists: fluorescence cell-based qHTS assay (AID 1671200)
Chain of Voltage-gated inwardly rectifying potassium channel KCNH2 (Homo sapiens) (Q12809 whole entry, looked up): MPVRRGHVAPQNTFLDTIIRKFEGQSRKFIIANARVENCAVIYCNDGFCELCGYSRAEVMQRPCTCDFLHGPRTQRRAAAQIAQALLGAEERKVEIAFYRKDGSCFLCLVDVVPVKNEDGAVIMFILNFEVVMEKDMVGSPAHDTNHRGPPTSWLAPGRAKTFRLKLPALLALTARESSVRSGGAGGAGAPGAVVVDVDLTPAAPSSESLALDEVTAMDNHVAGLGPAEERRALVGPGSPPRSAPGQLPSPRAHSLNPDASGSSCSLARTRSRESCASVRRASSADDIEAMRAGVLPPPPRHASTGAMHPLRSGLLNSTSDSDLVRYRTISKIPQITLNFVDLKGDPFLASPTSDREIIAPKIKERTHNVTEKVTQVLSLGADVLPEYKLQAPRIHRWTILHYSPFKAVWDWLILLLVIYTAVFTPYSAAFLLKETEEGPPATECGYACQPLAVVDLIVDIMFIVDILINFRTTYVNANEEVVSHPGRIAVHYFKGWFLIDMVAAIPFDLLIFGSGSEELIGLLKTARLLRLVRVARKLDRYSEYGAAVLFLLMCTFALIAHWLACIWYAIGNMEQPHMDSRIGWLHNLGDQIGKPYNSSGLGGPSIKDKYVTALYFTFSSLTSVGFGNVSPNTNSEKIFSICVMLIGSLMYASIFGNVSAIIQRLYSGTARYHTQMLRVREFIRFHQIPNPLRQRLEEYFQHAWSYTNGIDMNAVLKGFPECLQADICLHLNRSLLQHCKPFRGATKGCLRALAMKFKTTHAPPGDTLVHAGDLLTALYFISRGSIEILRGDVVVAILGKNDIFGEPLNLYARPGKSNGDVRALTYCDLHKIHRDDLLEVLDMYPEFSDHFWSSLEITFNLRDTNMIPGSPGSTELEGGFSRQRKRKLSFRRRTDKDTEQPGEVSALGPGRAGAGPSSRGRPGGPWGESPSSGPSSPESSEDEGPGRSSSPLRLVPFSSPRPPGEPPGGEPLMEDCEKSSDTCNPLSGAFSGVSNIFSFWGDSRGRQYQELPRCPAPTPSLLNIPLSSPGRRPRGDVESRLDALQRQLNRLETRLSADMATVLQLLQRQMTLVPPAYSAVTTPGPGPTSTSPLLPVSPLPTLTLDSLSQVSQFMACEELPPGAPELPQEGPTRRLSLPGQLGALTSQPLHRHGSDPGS
Method in brief: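 U2OS cells expressing the channel were plated at 1000 cells/well, incubated overnight at 37 C, then loaded with FluxOR II thallium-sensitive dye for 1 h at room temperature in the dark, with a further 10 min at room temperature before stimulation.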

[13] = biological target: Cytochrome P450 3A4 (Homo sapiens) (UniProt P08684); test: Cytochrome P450 Family 3 Subfamily A Member 4 (CYP3A4) small molecule antagonists: luciferase reporter qHTS assay (AID 1671201); also: nearly all actives have a fitted effect of over 50% in size; also: potency is read from the fitted curve at half-maximal effect
Chain of Cytochrome P450 3A4 (Homo sapiens) (P08684 whole entry, looked up): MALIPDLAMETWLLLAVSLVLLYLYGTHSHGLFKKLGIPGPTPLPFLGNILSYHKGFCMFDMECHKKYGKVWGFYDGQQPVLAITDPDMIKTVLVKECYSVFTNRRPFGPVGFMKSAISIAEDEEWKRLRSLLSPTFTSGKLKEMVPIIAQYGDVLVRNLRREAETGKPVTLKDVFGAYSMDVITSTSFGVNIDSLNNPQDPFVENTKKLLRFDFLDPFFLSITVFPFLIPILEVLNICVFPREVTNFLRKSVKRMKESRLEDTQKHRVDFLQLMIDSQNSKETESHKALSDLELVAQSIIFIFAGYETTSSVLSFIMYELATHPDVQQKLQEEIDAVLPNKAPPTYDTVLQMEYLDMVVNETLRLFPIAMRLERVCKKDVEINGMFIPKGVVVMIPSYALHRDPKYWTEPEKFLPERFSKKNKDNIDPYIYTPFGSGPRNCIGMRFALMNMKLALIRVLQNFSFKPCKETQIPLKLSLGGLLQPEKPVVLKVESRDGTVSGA
Method in brief: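 P450-Glo CYP3A4 system with proluciferin substrate; compounds preincubated 10 min RT with enzyme-substrate mix, then NADPH regeneration added for 1 h RT. Detection reagent 20 min, luminescence read as relative luminescence units.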

[14] = biological target: Nuclear receptor subfamily 1 group I member 2 (Rattus norvegicus) (UniProt Q9R1A7); test: Rat pregnane X receptor (rPXR) activation by small molecules, qHTS assay (AID 1346983); settings: rPXR luciferase reporter cells, One-Glo luminescence, 24 h; max activation: stronger effect = higher value; also: nearly all actives have a fitted effect of over 20% in size
Chain of Nuclear receptor subfamily 1 group I member 2 (Rattus norvegicus) (Q9R1A7 whole entry, looked up): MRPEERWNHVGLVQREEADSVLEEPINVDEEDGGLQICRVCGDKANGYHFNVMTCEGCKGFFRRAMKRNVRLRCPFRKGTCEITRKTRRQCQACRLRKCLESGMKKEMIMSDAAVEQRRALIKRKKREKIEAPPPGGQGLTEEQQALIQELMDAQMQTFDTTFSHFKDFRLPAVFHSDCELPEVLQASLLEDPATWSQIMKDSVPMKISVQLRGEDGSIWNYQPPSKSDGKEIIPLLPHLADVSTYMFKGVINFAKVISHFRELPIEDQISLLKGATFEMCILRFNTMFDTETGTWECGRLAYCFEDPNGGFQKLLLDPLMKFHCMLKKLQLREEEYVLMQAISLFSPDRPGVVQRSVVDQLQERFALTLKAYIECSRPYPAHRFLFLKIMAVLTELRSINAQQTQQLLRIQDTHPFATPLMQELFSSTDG
Method in brief: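 Cell-based rPXR luciferase reporter assay, 2,000 cells per well, rested 5hr at 37 C before compound addition in DMSO, then 24 hr at 37 C. One-Glo reagent was added and luminescence read after 30 min at room temperature.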

[15] = biological target: Nuclear receptor subfamily 1 group I member 2 (Homo sapiens) (UniProt O75469); test: CYP3A4 induction through human pregnane X receptor (PXR) by small molecules, qHTS assay (AID 1346984); also: nearly all actives have a fitted effect of over 40% in size
Method in brief: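 DPX-2 cells (HepG2 co-transfected with PXR and CYP3A4 promoter-luciferase) treated with compounds 24 h at 37C; luciferin-IPA CYP3A4 substrate 3uM final added for 3 h, then One-Glo; luminescence read. qHTS format.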

Compound | Potency [1] | Potency [2] | Potency [3] | Potency [4] | Potency [5] | Potency [6] | Potency [7] | Potency [8] | Potency [9] | Potency [10] | Potency [11] | Potency [12] | Potency [13] | max activation [14] | outcome [15]
CCCCNC(N)=O | inactive | inactive | inactive | inactive | inactive | inactive | inactive | inactive | inactive | inactive | inactive | inactive | – | – | –
CCCCC(CC)COC(=O)/C=C\C(=O)OCC(CC)CCCC (stereo unspecified) | inactive | inactive | inactive | inactive | inactive | inactive | 48.5 µM (active) and inactive | inactive | 39.9 µM (active) and 71 µM (active) | 39.9 µM (active) | 35.6 µM (active) | – | – | – | –
CCC(C)C=O (stereo unspecified) | inactive | inactive | inactive | inactive | inactive | inactive | inactive | inactive | 39.9 µM (active) and inactive | inactive | inactive | inactive | inactive | – | –
O=C(c1cc(O)c(O)c(O)c1)c1ccc(O)c(O)c1O | inactive | 39.8 µM (active) and 61.1 µM (active) | inactive | 48.4 µM (active) and 54.5 µM (active) and 29.8 µM (active) | inactive | 54.3 µM (active) and 30.6 µM (active) | inactive | 31.6 µM (active) and inactive | 15.9 µM (active) and 31.7 µM (active) | 3.16 µM (active) and 50.2 µM (active) and inactive | 39.8 µM (active) and 39.9 µM (active) and inactive | – | – | – | –
O=C1CCCCC1 | inactive | inactive | inactive | inactive | inactive | inactive | inactive | inactive | 74.6 µM (active) and inactive | inactive | inactive | – | inactive | – | –
CC(C)Cc1ccccc1 | inactive | inactive | inactive | inactive | inactive | inactive | inactive | inactive | inactive | inactive | inactive | inactive | – | – | –
OCCOCCOCCOCCO | inactive | inactive | inactive | inactive | inactive | inactive | inactive | inactive | 40.8 µM (active) and inactive | inactive | 39.9 µM (active) | inactive | – | – | –
Cc1cc(O)cc(C)c1Cl | inactive | inactive | inactive | inactive | inactive | inactive | inactive | inactive | inactive | inactive | 25.2 µM (active) and 15.5 µM (active) | – | inactive | -1.35% (inactive) | inactive
CC(C)(C)C1CCC(O)CC1 (stereo unspecified) | inactive | inactive | inactive | inactive | inactive | inactive | inactive | inactive | 32.2 µM (active) and inactive | inactive | 72 µM (active) and inactive | inactive | inactive | – | –
C=C(C)C(=O)OCCCCCC | inactive | inactive | inactive | inactive | inactive | inactive | inactive | inactive | inactive | inactive | inactive | – | – | – | –
CCCCCCCCC | inactive | inactive | inactive | inactive | inactive | inactive | inactive | inactive | inactive | inactive | inactive | – | – | – | –
CC1CC(OC(=O)c2ccccc2O)CC(C)(C)C1 (stereo unspecified) | inactive | inactive | inactive | inactive | inactive | inactive | inactive | inactive | inactive | inactive and 44.8 µM (active) | inactive and 27.5 µM (active) | inactive | inactive | -1.96% (inactive) | inactive
Cc1cc(O)c2c(c1)C(=O)c1cc(O)cc(O)c1C2=O | inactive | 29.9 µM (active) | inactive | 48.6 µM (active) | inactive | 26.7 µM (active) and 21.7 µM (active) | 29.9 µM (active) and 21.7 µM (active) | inactive | inactive and 35.6 µM (active) | 12.3 µM (active) and 11.2 µM (active) | 8.94 µM (active) | inactive | 27.6 µM (active) and 22.4 µM (active) | – | –
O=S(=O)(O)CCS | inactive | inactive | inactive | inactive | inactive | inactive | inactive | 31.3 µM (active) and inactive | inactive | – | inactive | – | inactive | -3.83% (inactive) | inactive
CC[Si](OC(C)=O)(OC(C)=O)OC(C)=O | inactive | inactive | inactive | inactive | inactive | inactive | 48.5 µM (active) and 48.6 µM (active) | 35.6 µM (active) | 50.2 µM (active) and inactive | 71 µM (active) and inactive | inactive | inactive | 3.17 µM (active) and 35.6 µM (active) | – | –
